Assay outcomes: PubChem BioAssay, National Center for Advancing Translational Sciences (NCATS)
Only some compounds are listed: those with a hit (about 19% of all), similar ones and a draw of the others.
KB-V1 MDR tox: qHTS assay for MDR1-selective chemotherapeutics: Primary screen using the drug-selected MDR subline cells KB-V1; 400,000 compounds, 3.4% hits; Potency, µM (doses to about 46.1 µM), usual class: cytotoxic; AID 1347076, 2019; KB-V1 MDR cells viability, CellTiter-Glo, 72 h; also: nearly all actives have a fitted effect of over 60% in size
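Luminescent ATP read-out (CellTiter-Glo, 10 min) measures survival of drug-selected KB-V1 MDR cells after 72 h, 37 degrees C compound exposure. Medium: phenol-red-free DMEM, 10% FBS. Values from fitted concentration-response curves.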
DT40 TDP1 no CPT: qHTS for Inhibitors of human tyrosyl-DNA phosphodiesterase 1 (TDP1): qHTS in cells in absence of CPT. DT40 Tdp1-/- hTDP1 cells, no CPT, ATP luminescence, 48 h. Potency, µM (doses to about 46.2 µM), most hits filed as inhibitors. 420,000 compounds, 15% hits. AID 686978, 2013; also: nearly all actives have a fitted effect of over 55% in size
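Chicken DT40 Tdp1-/- cells stably complemented with human TDP1 were seeded at 400 cells/well with DMSO in place of 20 nM camptothecin. After compound pinning, cells grew at least 48 hr at 37 °C; viability read by CellTiter-Glo luminescence.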
HT1080NT lethal: qHTS for induction of synthetic lethality in tumor cells producing 2HG: qHTS for the HT-1080-NT fibrosarcoma cell line; HT-1080-NT fibrosarcoma viability, CellTiter-Glo ATP luminescence, 48 h; Potency, µM (doses to about 46.1 µM), actives largely listed as cytotoxic; 360,000 compounds, 1.6% hits;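 also: NT is the 2HG producing partner of a matched IDH1 knockdown line; nearly all actives have a fitted effect of over 55% in size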
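HT-1080-NT fibrosarcoma cells (2HG-overproducing), 750 cells/well in RPMI with 5% FBS, dosed after 2 h and incubated 48 h at 37C. CellTiter-Glo luminescence normalized to DMSO and no-cell wells; concentration-response curves fitted and classed.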
KB-3-1 tox: qHTS assay for MDR1-selective chemotherapeutics: Primary screen using the parental adenocarcinoma cell KB-3-1 | Potency, µM (doses to about 46.1 µM), usual class: cytotoxic | AID 1347075, 2019 | KB-3-1 viability, CellTiter-Glo ATP luminescence, 72 h | 400,000 compounds, 1.4% hits; also: nearly all actives have a fitted effect of over 60% in size
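Viability of parental KB-3-1 cells, measured by CellTiter-Glo luminescence, followed a 72 h incubation at 37 °C with pinned compounds in phenol-red-free DMEM containing 10% FBS.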
TDP1 cell CPT: qHTS for Inhibitors of human tyrosyl-DNA phosphodiesterase 1 (TDP1): qHTS in cells in presence of CPT | AID 686979, 2013 | Potency, µM (doses to about 46.2 µM), actives largely listed as inhibitors | chicken DT40 Tdp1-/-;hTDP1 cells + 20 nM CPT, ATP luminescence, 48 h | 420,000 compounds, 12% hits; also: nearly all actives have a fitted effect of over 55% in size
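Cell growth measured by CellTiter-Glo luminescence after a minimum 48 h, 37 C compound exposure with 20 nM CPT in Tdp1-knockout DT40 cells stably expressing hTDP1, seeded 400/well; qHTS titration format.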
HT1080 IDH1KD tx: qHTS for induction of synthetic lethality in tumor cells producing 2HG: qHTS for the HT-1080-IDH1KD cell line | HT-1080 IDH1 knockdown viability, ATP luminescence, 48 h | 360,000 compounds, 2% hits | Potency, µM (doses to about 46.1 µM), usual class: cytotoxic | AID 686971, 2013
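After a 2 h attachment period, IDH1KD HT-1080 cells took pin-transferred compound for 48 h at 37 °C; ATP-based luminescence after 10 min room-temperature reagent incubation reported viability.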
Hits are given with their value; n = inactive; u = inconclusive; x = not tested or not shown; ! = repeats disagree; [ ] = remark or other dose. Calls follow the shape of the dose curve; as a rule, active = well fitted curve in the direction sought with a large enough effect; inconclusive = small, poorly fitted or top-dose-only effect, or another doubt; inactive = no such curve, though single readings can be large; an effect the other way counts as inactive or inconclusive.

SMILES	KB-V1 MDR tox	DT40 TDP1 no CPT	HT1080NT lethal	KB-3-1 tox	TDP1 cell CPT	HT1080 IDH1KD tx
COc1cc(-c2ccc(=O)[nH]n2)ccc1OC(F)F	0.0517µM	n	n	0.461µM	n	n
O=C(Nc1ccc2c(c1)OCCO2)c1c(F)c(F)c(F)c(F)c1F	n	u	n	n	18µM	n
NC(=O)c1cc(-c2ccccc2)sc1NC(=O)CN1CCCCC1	n	23.1µM	u	n	20.6µM	14.6µM
CCCN(CCC)CCCNC(=O)c1cn(-c2ccc(OC)cc2)c(=O)c2ccccc12	n	n	n	n	n	n
O=C(NCCc1ccccc1)c1cc([N+](=O)[O-])ccc1N1CCOCC1	n	n	n	n	u	n
COc1ccc(OC)c(-c2cc(Cl)c3c(c2)CC(CNC(=O)[C@@H]2CCCN2C(C)=O)O3)c1 (stereo partly drawn)	x	n	x	x	n[9.04 µM]	x
Cc1ccc(C(=O)N/N=C/C=C/c2ccccc2)cc1	n	n	n	n	n	n
Cc1cc(C)n(-c2cc(N3CCN(S(=O)(=O)c4ccc(Br)cc4)CC3)ccc2[N+](=O)[O-])n1	u	12µM	n	u	12µM	n
S=C(NCCCN1CCN(CCCNC(=S)NC2CCCCC2)CC1)NC1CCCCC1	u	15µM	u	n	15µM	u
CCc1nc2ccc(C(=O)NCCCn3ccnc3)cn2c1N(C)Cc1cccs1	n	u	n	n	u	n
Cc1ccc(Cl)cc1N1CCN(C(=O)CCS(=O)(=O)c2ccc3c(c2)oc(=O)n3C)CC1	7.31µM	16.4µM	x	n	u	x
COc1cccc(CNc2nc3cc(-c4cccc(OC)c4)sc3c(=O)n2C)c1	n	u	n	n	u	n
COc1ccc(C(C[N+](=O)[O-])c2c(-c3ccccc3)cc3ccccn23)cc1OC (stereo not drawn)	n	15µM	n	n	7.3µM	n
CC1CCN(S(=O)(=O)c2ccc(C(=O)Nc3nnc(-c4ccco4)o3)cc2)CC1	u	18µM	n	u	15µM	n
CCOC(=O)c1c(C)[nH]c(C)c1C(=O)CSc1nc2ccccc2c(=O)n1-c1ccc(CC)cc1	7.3µM	6.5µM	n	23µM	12µM	n
Cc1ccc(SCC(=O)c2ccc(CC(=O)O)s2)cc1	n	n	n	n	n	n
O=C(Cn1c(=O)n(Cc2cccs2)c(=O)c2cccnc21)Nc1ccccc1F	n	n	x	n	n	x
CCOc1ccccc1NC(=O)C(OC(=O)c1ccc(N(C)C)cc1)c1ccccc1 (stereo not drawn)	9.2µM	u	n	n	0.581µM	n
NS(=O)(=O)c1ccc(NC(=O)COC(=O)c2ccc(S(=O)(=O)N3CCOCC3)cc2)cc1	n	n	n	n	n	n
CC1CN(S(=O)(=O)c2ccc(C(=O)NCCCn3ccnc3)cc2)CC(C)O1 (stereo not drawn)	n	u	2.1µM	n	n	1.8µM
O=C1O[C@@H](c2ccccc2)C[C@@H](O)C(=O)CCCCc2ccccc21	n	u	n	n	u	n
COc1ccc(N2CCN(C(=O)c3cn(C4CCCC4)c(=O)c4c3c3ccccc3n4C)CC2)cc1	n	16µM	n	u	16µM	u
CCN(CC)CCNCC1C(=O)O[C@@H]2C[C@@]3(C)CCC[C@H](C)C3=C[C@H]12 (stereo partly drawn)	u	13µM	u	u	u	16µM
CC(C)(C)OC(=O)N1CCN(C(c2ccnc3ccccc23)c2nnnn2-c2ccc3c(c2)OCCO3)CC1 (stereo not drawn)	n	16µM	n	u	u	u
Cc1cc(SCC(=O)NC2CCCC2)nc2ccccc12	n	n	n	n	n	n
SMILES	KB-V1 MDR tox	DT40 TDP1 no CPT	HT1080NT lethal	KB-3-1 tox	TDP1 cell CPT	HT1080 IDH1KD tx
Clc1ccc(C2Nc3cccc4cccc(c34)N2)cc1Cl	n	u	n	n	u	n
Cc1ccnc(NC(=S)N2CCN(c3ccc(C(F)(F)F)cc3)CC2)c1	n	x	x	n	x	x
CC(=O)Nc1c(O)cc(Br)c2nonc12	u	n	x	n	n	x
O=C(OC1CCOC1=O)c1ccccc1C(=O)c1ccc(Cl)c([N+](=O)[O-])c1 (stereo not drawn)	n	n	n[9.24 µM]	n	u	u
O=c1cc(-c2ccc(O)c(O)c2)oc2ccc3ccccc3c12	18µM	15µM	n	n	u	n
Cc1cc2c(cc1C)C(c1cccc([N+](=O)[O-])c1)CC(=O)N2 (stereo not drawn)	u	18µM	u	n	23µM	u
CCC(=O)Nc1nnc(C(C)(C)C)s1	n	n	n	n	n	n
Cc1ccc(Cl)cc1Nc1nc(-c2sc(NC(=O)c3ccco3)nc2C)cs1	u	u	u	20.6µM	u	u
Cc1sc2ccc3sccc3c2[n+]1C	n	20.6µM	n	n	8.2µM	n
COc1cc(C2CC(=O)Nc3n[nH]c(-c4ccccc4)c32)cc(OC)c1OC (stereo not drawn)	n	15µM	u	21µM	8.2µM	u
COc1ccccc1NC(=O)N1CCC(CN2CCc3ccccc3C2)CC1	n	n	x	n	n	x
Cc1ccc2nc(-c3ccccc3)cn2c1	10µM	18µM	12µM	12µM	u	12µM
O=C(Nc1cccnc1)c1cc(-c2cccc(Br)c2)nc2ccccc12	10µM	16µM	n	n	u	n
Cn1c(=O)n(C)c2cc(NC(=O)c3ccc(F)cc3)c(Br)cc21	n	n	n	n	n	n
Cn1ccnc1Sc1cc(NCCCO)c([N+](=O)[O-])c2nonc12	n	5.2µM	4.1µM	n	3.3µM	u
O=C(CSc1nc2sc3c(c2c(=O)n1-c1ccccc1)CCCC3)N/N=C/c1ccccc1C(=O)O	u	n	n	n	n	n
O=C(Cn1ncc2c([nH]c3ccccc32)c1=O)NCCCN1CCN(c2ccc(F)cc2)CC1	n	u	x	n	u	x
FC(F)(F)c1cc(NC2CCCCC2)ccn1	n	29.1µM	n	n	n	n
O=C(CNC(=O)c1ccccc1)N/N=C/c1ccc([N+](=O)[O-])o1	n	23µM	n	n	9.2µM	u
CCOC(=O)c1c(C)[nH]c(C)c1C(=O)CSc1nc2ccccc2[nH]1	23µM	n	n	n	n	n
CCCCN(C(C)=O)c1c(CC)nc2ccc(C(=O)NCCOc3ccc(OC)cc3)cn12	n	13µM	n	n	u	n
